Test results: PubChem BioAssay (Tox21)
Unmarked numbers belong to inactive results. Activity calls are given as the source filed them. Unless noted, the call rests on the fitted dose curve; in most records, active means well fitted curve in the direction sought with a large enough effect in the repeat runs; inconclusive means weak or mixed curves; inactive means no such curve, though single readings can be large; an effect the other way counts as inactive or inconclusive.

Legend:
[1] = qHTS assay for identifying genotoxic compounds that show differential cytotoxicity against isogenic chicken DT40 cell lines with known DNA damage response pathways - wild type cell line (AID 743012); further: nearly all actives have a fitted effect of over 60% in size; further: potency means the concentration at half of the fitted maximal effect
Method in brief: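 Wild type DT40, 300 cells/well, ~0.5 h settle at 37 C/5% CO2; compounds in DMSO added by pintool; 40 h at 37 C/5% CO2; CellTiter-Glo, 30 min RT; luminescence.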

[2] = qHTS assay for identifying genotoxic compounds that show differential cytotoxicity against isogenic chicken DT40 cell lines with known DNA damage response pathways - Rad54/Ku70 mutant cell line (AID 743015); further: nearly all actives have a fitted effect of over 60% in size; further: potency means the concentration at half of the fitted maximal effect
[3] = qHTS assay to identify small molecule antagonists of the androgen receptor (AR) signaling pathway - cell viability counter screen (AID 743033; further: nearly all actives have a fitted effect of over 45% in size; further: potency means the concentration at half of the fitted maximal effect)
[4] = qHTS assay to identify small molecule antagonists of the androgen receptor (AR) signaling pathway using the MDA cell line - cell viability counter screen (AID 743041; further: nearly all actives have a fitted effect of over 45% in size; further: potency means the concentration at half of the fitted maximal effect)
Method in brief: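 Cells were plated at 3,000 per well and left 5 h. Compounds in DMSO were then pinned in, followed by R1881. After 16 h at 37C, CellTiter-Fluor fluorescence gave viability.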

[5] = qHTS assay to identify small molecule antagonists of the thyroid receptor (TR) signaling pathway - cell viability counter screen (AID 743064); further: nearly all actives have a fitted effect of over 50% in size; further: potency means the concentration at half of the fitted maximal effect
Method in brief: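 Plate GH3.TRE-Luc cells; incubate 4 h at 37 °C; add compound, then T3 to 1 nM final; incubate 23.5 h; add CellTiter-Fluor; incubate 30 min at 37 °C, 5% CO2; read fluorescence.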

[6] = qHTS assay to identify small molecule antagonists of the thyroid receptor (TR) signaling pathway (AID 743065); further: nearly all actives have a fitted effect of over 55% in size; further: potency means the concentration at half of the fitted maximal effect
Method in brief: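 Antagonism measured as loss of luciferase signal in GH3 cells stably carrying a TRE-luciferase reporter, co-treated with compound and T3 (1 nM final) for 23.5 h at 37 C. Viability was read in the same well by CellTiter-Fluor.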

[7] = system: thyroid hormone receptor (rat, GH3 cells); assay: qHTS assay to identify small molecule agonists of the thyroid receptor (TR) signaling pathway (AID 743066; calls by dose curve)
[8] = molecular target: Estrogen receptor (Homo sapiens) (UniProt P03372); assay: qHTS assay to identify small molecule agonists of the estrogen receptor alpha (ER-alpha) signaling pathway (AID 743075; calls by dose curve;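 further: HEK293 GripTite cells with ER-alpha and UAS-driven beta-lactamase reporter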); conditions: HEK293 ER-alpha-UAS-bla, beta-lactamase FRET ratio, 18 h; activation: at 70.1 µM (top of the series)
Sequence of Estrogen receptor (Homo sapiens) (P03372 whole entry, looked up): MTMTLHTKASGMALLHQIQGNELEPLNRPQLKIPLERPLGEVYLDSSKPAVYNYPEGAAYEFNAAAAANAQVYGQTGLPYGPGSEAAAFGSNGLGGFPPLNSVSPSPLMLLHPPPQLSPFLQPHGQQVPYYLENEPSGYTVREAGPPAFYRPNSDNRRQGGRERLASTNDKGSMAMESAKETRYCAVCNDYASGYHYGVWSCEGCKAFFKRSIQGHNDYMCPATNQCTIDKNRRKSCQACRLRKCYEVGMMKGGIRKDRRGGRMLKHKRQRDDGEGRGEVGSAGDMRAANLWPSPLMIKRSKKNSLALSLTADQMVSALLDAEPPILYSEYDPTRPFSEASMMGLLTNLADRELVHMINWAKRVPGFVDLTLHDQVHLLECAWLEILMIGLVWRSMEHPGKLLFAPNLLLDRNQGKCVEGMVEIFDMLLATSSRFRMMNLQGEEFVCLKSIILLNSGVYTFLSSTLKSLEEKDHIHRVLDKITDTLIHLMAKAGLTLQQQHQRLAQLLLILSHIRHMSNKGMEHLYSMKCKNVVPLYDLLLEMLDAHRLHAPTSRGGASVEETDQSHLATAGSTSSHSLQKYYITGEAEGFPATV

Aromatase (Homo sapiens) = Aromatase (Homo sapiens) (UniProt P11511); assay: qHTS assay to identify aromatase inhibitors (AID 743083); further: nearly all actives have a fitted effect of over 55% in size; further: potency means the concentration at half of the fitted maximal effect
Sequence of Aromatase (Homo sapiens) (P11511 whole entry, looked up): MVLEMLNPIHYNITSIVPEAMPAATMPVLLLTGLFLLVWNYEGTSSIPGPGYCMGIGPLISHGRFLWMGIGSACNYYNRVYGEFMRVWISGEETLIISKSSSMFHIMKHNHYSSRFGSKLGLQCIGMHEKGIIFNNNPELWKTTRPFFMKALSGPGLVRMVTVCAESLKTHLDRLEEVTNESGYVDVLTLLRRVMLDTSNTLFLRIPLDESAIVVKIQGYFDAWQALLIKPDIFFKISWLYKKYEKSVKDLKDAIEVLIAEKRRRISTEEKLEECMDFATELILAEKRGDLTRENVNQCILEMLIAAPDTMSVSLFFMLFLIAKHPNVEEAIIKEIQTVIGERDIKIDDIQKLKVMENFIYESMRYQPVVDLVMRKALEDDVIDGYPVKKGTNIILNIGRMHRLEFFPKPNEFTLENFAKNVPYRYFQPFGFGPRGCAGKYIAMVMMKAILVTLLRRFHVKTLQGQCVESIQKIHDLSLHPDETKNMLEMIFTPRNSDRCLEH

[9] = qHTS assay for identifying genotoxic compounds that show differential cytotoxicity against isogenic chicken DT40 cell lines with known DNA damage response pathways - Rev3 mutant cell line (AID 743014); further: nearly all actives have a fitted effect of over 55% in size; further: potency means the concentration at half of the fitted maximal effect
[10] = molecular target: Estrogen receptor (Homo sapiens) (UniProt P03372); assay: qHTS assay to identify small molecule antagonists of the estrogen receptor alpha (ER-alpha) signaling pathway (AID 743069; active means well fitted curve in the direction sought with a large enough effect in the signal ratio in the repeat runs, not every such curve was filed as active; inconclusive means weak or mixed curves, or effect the other way; inactive means no such curve, though single readings can be large or run the other way; the % refers to the signal ratio; further: potency means the concentration at half of the fitted maximal effect)
Method in brief: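 ER-alpha-UAS-bla GripTite HEK293 line; 2% charcoal-stripped FBS overnight; plated, 4 hr 37C/5% CO2; cpd in DMSO + 17beta-estradiol, 18 hr 37C; LiveBLAzer B/G FRET substrate 2 hr RT; fluorescence intensity.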

[11] = qHTS assay to identify small molecule antagonists of the estrogen receptor alpha (ER-alpha) signaling pathway using the BG1 cell line (AID 743080; calls by dose curve;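 further: BG1 cells stimulated with 17beta-estradiol alongside compound; nearly all actives have a fitted effect of over 25% in size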; further: potency means the concentration at half of the fitted maximal effect)
Method in brief: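 Seeding, 24 h rest, compound transfer from DMSO, 17beta-estradiol addition, 21.5 h incubation, CellTiter-Fluor (30 min, 37 C), then ONE-Glo (30 min, room temperature): this sequence was run on BG1-Luc-4E2 reporter cells.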

[12] = qHTS assay to identify small molecule antagonists of the estrogen receptor alpha (ER-alpha) signaling pathway using the BG1 cell line - cell viability counter screen (AID 743081);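 further: compound given together with 17beta-estradiol as the ER stimulus; nearly all actives have a fitted effect of over 45% in size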; further: potency means the concentration at half of the fitted maximal effect
[13] = molecular target: Androgen receptor (Homo sapiens) (UniProt P10275); assay: qHTS assay to identify small molecule antagonists of the androgen receptor (AR) signaling pathway (AID 743035; active means well fitted inhibition curve with a large enough effect in the signal ratio in the repeat runs, not every such curve was filed as active; inconclusive means weak or mixed curves, or effect the other way; inactive means no such curve, though single readings can be large or run the other way; the % refers to the signal ratio; further: potency means the concentration at half of the fitted maximal effect)
Sequence of Androgen receptor (Homo sapiens) (P10275 whole entry, looked up): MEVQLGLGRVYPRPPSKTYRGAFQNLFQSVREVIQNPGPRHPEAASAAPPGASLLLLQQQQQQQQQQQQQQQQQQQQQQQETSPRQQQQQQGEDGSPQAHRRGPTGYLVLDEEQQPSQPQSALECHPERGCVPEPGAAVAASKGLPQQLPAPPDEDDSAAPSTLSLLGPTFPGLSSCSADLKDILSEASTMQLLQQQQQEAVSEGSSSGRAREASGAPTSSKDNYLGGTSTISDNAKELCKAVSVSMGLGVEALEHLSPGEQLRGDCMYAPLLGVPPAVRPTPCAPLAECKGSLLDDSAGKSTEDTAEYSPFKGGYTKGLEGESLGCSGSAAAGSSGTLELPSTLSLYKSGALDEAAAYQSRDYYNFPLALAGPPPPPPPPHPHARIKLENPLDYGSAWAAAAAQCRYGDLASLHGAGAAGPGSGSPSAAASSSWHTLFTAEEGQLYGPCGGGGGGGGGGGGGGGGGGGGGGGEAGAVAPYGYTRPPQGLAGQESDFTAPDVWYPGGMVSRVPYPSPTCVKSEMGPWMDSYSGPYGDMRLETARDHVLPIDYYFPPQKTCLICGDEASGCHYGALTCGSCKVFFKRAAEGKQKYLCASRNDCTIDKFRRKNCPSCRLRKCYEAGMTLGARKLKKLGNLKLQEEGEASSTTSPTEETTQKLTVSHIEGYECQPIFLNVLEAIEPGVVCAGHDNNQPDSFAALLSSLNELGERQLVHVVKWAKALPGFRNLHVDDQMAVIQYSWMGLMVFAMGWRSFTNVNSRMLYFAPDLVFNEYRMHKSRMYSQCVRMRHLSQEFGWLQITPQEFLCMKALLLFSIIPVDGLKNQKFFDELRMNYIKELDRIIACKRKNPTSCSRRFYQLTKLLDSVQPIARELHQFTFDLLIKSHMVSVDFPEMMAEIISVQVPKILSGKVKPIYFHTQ
Method in brief: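 Fluorescence from a beta-lactamase FRET substrate (LiveBLAzer B/G, 2 h, room temperature) measured inhibition of R1881-stimulated signaling in GeneBLAzer AR-UAS-bla HEK293 cells exposed to compound for 16 h at 37C.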

[14] = molecular target: Androgen receptor (Homo sapiens) (UniProt P10275); assay: qHTS assay to identify small molecule agonists of the androgen receptor (AR) signaling pathway (AID 743036; active means well fitted activation curve with a large enough effect in the signal ratio in the repeat runs, with a control signal flat, not every such curve was filed as active; inconclusive means weak or mixed curves, or effect the other way; inactive means no such curve, though single readings can be large or run the other way; the % refers to the signal ratio)
Method in brief: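 Reporter line: GeneBLAzer AR-UAS-bla-GripTite (HEK293). Steps: plate cells, 4 h rest, add compounds, 16 h at 37C, add LiveBLAzer B/G substrate, 2 h at RT, read fluorescence.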

[15] = molecular target: Androgen receptor (Homo sapiens) (UniProt P10275); assay: qHTS assay to identify small molecule agonists of the androgen receptor (AR) signaling pathway using the MDA cell line (AID 743040; further: nearly all actives have a fitted effect of over 20% in size)
Method in brief: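 Cells plated, 5 h at 37C/0% CO2; compound or DMSO pinned; 16 h at 37C; ONE-Glo added; luminescence measured after 30 min at room temperature. Reporter line: MDA-kb2 with MMTV-luciferase responsive to AR and GR.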

[16] = molecular target: Androgen receptor (Homo sapiens) (UniProt P10275); assay: qHTS assay to identify small molecule antagonists of the androgen receptor (AR) signaling pathway using the MDA cell line (AID 743042; further: nearly all actives have a fitted effect of over 55% in size; further: potency means the concentration at half of the fitted maximal effect)
Method in brief: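 Antagonist mode: compounds plus R1881 agonist added to MDA-kb2 AR-luc cells, incubated 16 h at 37C. Luciferase reporter luminescence quantified, with multiplexed CellTiter-Fluor readout for cell viability.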

[17] = qHTS assay to identify small molecule antagonists of the estrogen receptor alpha (ER-alpha) signaling pathway - cell viability counter screen (AID 743074; calls by dose curve;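 further: HEK293 cells carrying ER-alpha-UAS-bla reporter stimulated with 17beta-estradiol; nearly all actives have a fitted effect of over 45% in size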; further: potency means the concentration at half of the fitted maximal effect)
[18] = molecular target: Estrogen receptor (Homo sapiens) (UniProt P03372); assay: qHTS assay to identify small molecule agonists of the estrogen receptor alpha (ER-alpha) signaling pathway using the BG1 cell line (AID 743079); conditions: BG1Luc4E2 cells, ERE-luciferase agonist, 22 h; at 95 µM (top of the series); further: nearly all actives have a fitted effect of over 20% in size
On the % scale 0 is the no-effect control and ±100 the full control effect.

| SMILES | Potency [1] | Potency [2] | Potency [3] | Potency [4] | Potency [5] | Potency [6] | Potency [7] | Potency [8] | Potency (Aromatase (Homo sapiens)) | Potency [9] | Potency [10] | Potency [11] | Potency [12] | Potency [13] | Potency [14] | Potency [15] | Potency [16] | Potency [17] | activation [18] [%] |
| --- | --- | --- | --- | --- | --- | --- | --- | --- | --- | --- | --- | --- | --- | --- | --- | --- | --- | --- | --- |
| CCCCCCCCn1sc(Cl)c(Cl)c1=O | 0.433 µM (active) | 0.686 µM (active) | 6.16 µM (active) | inactive | 27.3 µM (active) | 27.3 µM (active) | inactive | inactive | 4.86 µM (active) |  |  |  |  |  |  |  |  |  |  |
| CCc1cc(Cc2cc(CC)c(N)c(CC)c2)cc(CC)c1N | 61.1 µM (active) | 54.5 µM (active) | inactive | inactive | 68.6 µM (active) | 48.6 µM (active) |  | inactive |  | 61.1 µM (active) | 38.9 µM [inconclusive] (active) | 61.1 µM (active) | inactive |  |  |  |  |  |  |
| ON=C1CCCC1 | inactive | inactive | inactive | inactive | inactive | inactive | inactive | inactive | inactive | inactive | inactive | inactive | inactive | inactive | inactive | inactive | inactive | inactive | 13.6 |
| CCCCc1oc2ccc(NS(C)(=O)=O)cc2c1C(=O)c1ccc(OCCCN(CCCC)CCCC)cc1 | 9.44 µM (active) | 18.8 µM (active) | 21.3 µM (active) |  | 10.6 µM (active) | 11.9 µM (active) |  |  | 29.8 µM (active) | 13.3 µM (active) |  |  |  |  |  |  |  |  |  |
| CCCCCCC[N+](CC)(CC)CCCCc1ccc(Cl)cc1 |  | 1.27 µM (active) | inactive |  | inactive | 12.7 µM (active) | inactive | inactive |  | 1.43 µM (active) |  |  | inactive |  |  |  |  | 8.11 µM (active) |  |
| [Cl][Au]([Cl])[Cl] | 13.7 µM (active) | 13.7 µM (active) | 21.9 µM (active) | 48.6 µM (active) | 3.86 µM (active) |  |  |  | 24.3 µM (active) | 12.2 µM (active) |  |  |  |  |  |  |  |  |  |
| CC(C)OC(=O)c1cc2c(OCC(O)CNC(C)(C)C)cccc2[nH]1 (configuration not stated) | 23.7 µM (active) | 26.6 µM (active) | inactive | inactive | 13.3 µM (active) | 21.1 µM (active) | inactive |  | inactive |  |  |  | inactive | inactive |  | inactive | inactive | inactive |  |
| Oc1c(Cl)cc(Cl)c2cccnc12 | 3.76 µM (active) | 4.22 µM (active) | inactive | 11.1 µM (active) | 9.44 µM (active) | 6.68 µM (active) |  |  | 11.9 µM (active) | 3.76 µM (active) |  | 21.1 µM (active) | inactive |  |  |  |  |  |  |
| CN(C)C(=O)C1(N2CCCCC2)CCN(CC[C@@]2(c3ccc(Cl)c(Cl)c3)CN(C(=O)c3ccccc3)CCO2)CC1 | 7.19 µM (active) | 5.71 µM (active) | 16.2 µM (active) | 50.9 µM (active) | 5.09 µM (active) | 4.54 µM (active) |  |  | 40.4 µM (active) | 8.07 µM (active) |  |  | 64.1 µM (active) |  |  | inactive | 28.6 µM (active) | 51.3 µM (active) |  |
| CCCCC(CC)COC(=O)c1ccccc1C(=O)O (configuration not stated) |  |  | inactive |  | inactive |  | inactive |  |  |  |  |  |  |  |  |  |  |  |  |
| CCN(CC)CCNC(=O)c1c(C)[nH]c(/C=C2\C(=O)Nc3ccc(F)cc32)c1C | 5.96 µM (active) | 7.5 µM (active) | inactive | inactive | 26.6 µM (active) |  |  |  |  | 9.44 µM (active) |  |  | 9.44 µM (active) |  |  |  |  | inactive |  |
| N=C1C=CC(=C(c2ccc(N)cc2)c2ccc(N)cc2)C=C1 |  | 7.7 µM (active) | 15.5 µM (active) | 15.4 µM (active) | 9.69 µM (active) |  |  |  | 4.86 µM (active) | 6.86 µM (active) |  |  | 13.7 µM (active) | 2.19 µM (active) |  | inactive | 2.43 µM (active) | 1.38 µM (active) |  |
| O=C(O)c1c(Cl)cccc1Cl | inactive | inactive | inactive | inactive | inactive | inactive | inactive |  | inactive | inactive |  |  | inactive |  |  |  |  | inactive |  |
| Cc1cc(O)c(Cl)c(C)c1Cl | 24.3 µM (active) | 17.2 µM (active) | 27.5 µM (active) |  | 17.2 µM (active) | 24.3 µM (active) | inactive | inactive | 48.6 µM (active) | 24.3 µM (active) |  |  | inactive |  |  | inactive | 54.5 µM (active) |  |  |
